Compound activity from PubChem.
CF NFkB block: cystic fibrosis NF-kB activation inhibition; KKLEB NF-kB-GFP reporter, PAF-induced, GFP fluorescence overnight; inhibition, % at 5 µM; 0.86% of 360,000 active; AID 588850;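 active = at least 50% inhibition at 5 µM, scaled per plate between neutral and stimulator controls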;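 note: PAF is a Pseudomonas aeruginosa culture filtrate used as stimulus; plate controls were PAF-stimulated DMSO wells for no effect and unstimulated DMSO wells for full effect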
Peg3 prom inh: Peg3 promoter activity inhibition | HeLa PEG-Prom luciferase reporter, luminescence, overnight | inhibition, % at 20 µM | 1.7% of 360,000 active | AID 588405;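 active = inhibition of at least 50% at 20 µM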
TWEAK-Fn14 inh: inhibitors of TWEAK-Fn14 interaction signaling. TWEAK-stimulated Fn14 reporter cells, luciferase luminescence, 8 h. inhibition, % at 10 µM. 2% of 360,000 active. AID 1159606; in the data active = inhibition above about 50%
HIF-2a inh: blocks HIF-2a reporter activity; 786-0 RCC cells HIF-2a reporter, luciferase luminescence, overnight; inhibition, % at 18.8 µM; 0.72% of 360,000 active; AID 624352;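 active = inhibition of the luminescence signal of 40% or more relative to plate controls, in a single-dose primary screen at 18.75 µM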
KKLEB cytotox: CF airway cell cytotoxicity counter-screen. AID 602141. 0.36% of 360,000 active. activity change (cytotoxicity), % at 5 µM. KKLEB CF airway cells viability, ATPlite luminescence, overnight; hits give low values; cells stimulated with P. aeruginosa culture filtrate;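 active = corrected activity change at or below -50% at 5 µM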
TROY NFkB inh: blocks TROY-dependent signaling in reporter cells; Q293 LMP1-TROYcd NF-kB luciferase reporter, 4 h; inhibition, % at 10 µM; 0.98% of 360,000 active; AID 1347056;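 active = compounds whose plate-normalised and pattern-corrected inhibition of the luciferase reporter signal at the single screening dose is 50% or more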
Active calls of the source: *. Only some compounds are listed: those with a hit (about 3.9% of all), similar ones and a draw of the others.

For CC(Nc1ccccc1CO)C(=O)Nc1cccc(Cl)c1Cl (centres undefined) the results were CF NFkB block 20, Peg3 prom inh 52*, TWEAK-Fn14 inh 23, HIF-2a inh 35, KKLEB cytotox -9 and TROY NFkB inh 40.
O=C(NCC(c1ccco1)N1CCN(c2ccc(F)cc2)CC1)c1ccco1 (centres undefined) was read as CF NFkB block 7, Peg3 prom inh -23, TWEAK-Fn14 inh -9, HIF-2a inh -17, KKLEB cytotox 6 and TROY NFkB inh -15.
Screening COCCCNC(=O)CN1C(=O)c2cccc3cccc1c23 returned CF NFkB block 16, Peg3 prom inh 23, TWEAK-Fn14 inh -1, HIF-2a inh 12, KKLEB cytotox -4 and TROY NFkB inh -10.
Screening CC(=O)c1sc(NCc2ccc(C)cc2)nc1C returned CF NFkB block 9, Peg3 prom inh -224, TWEAK-Fn14 inh -16, HIF-2a inh -210, KKLEB cytotox -23 and TROY NFkB inh -18.
`Cc1cc(NCCCN2CCOCC2)n2c(nc3ccccc32)c1C#N` gave CF NFkB block -31, Peg3 prom inh -1, TWEAK-Fn14 inh -18, HIF-2a inh 16, KKLEB cytotox -1 and TROY NFkB inh -11.
Screening OCc1cccc[n+]1Cc1ccccc1 returned CF NFkB block 1, Peg3 prom inh 10, TWEAK-Fn14 inh -1, HIF-2a inh 21, KKLEB cytotox 10 and TROY NFkB inh 60*.
Cc1onc(-c2ccccc2)c1C(=O)Nc1nnc(-c2ccncc2)s1 was read as CF NFkB block -19, Peg3 prom inh 17, TWEAK-Fn14 inh 0, HIF-2a inh 1, KKLEB cytotox -2 and TROY NFkB inh 1.
Screening O=C(O)c1cccc(C(=O)c2cccc3ccccc23)c1 returned CF NFkB block 2, Peg3 prom inh 7, TWEAK-Fn14 inh 6, HIF-2a inh 19, KKLEB cytotox -14 and TROY NFkB inh 1.
C=CCN(CC=C)Cc1cc(=O)oc2ccccc12 was read as CF NFkB block 10, Peg3 prom inh 2, TWEAK-Fn14 inh -10, HIF-2a inh 2, KKLEB cytotox -6 and TROY NFkB inh -23.
For Cc1[nH]n(-c2ccccc2)c(=O)c1C(C[N+](=O)[O-])c1ccc(Br)cc1 (centres undefined) the results were CF NFkB block 8, Peg3 prom inh 103*, TWEAK-Fn14 inh 14, HIF-2a inh 29, KKLEB cytotox -11 and TROY NFkB inh 5.
Screening COc1ccc2c(c1)c(C(=O)CN1CCCCC1)c(C)n2C returned CF NFkB block -4, Peg3 prom inh 19, TWEAK-Fn14 inh -10, HIF-2a inh 15, KKLEB cytotox -15 and TROY NFkB inh -18.
For CC(=O)NCCc1ccc(C(=O)COC(=O)C2CCCCC2)cc1 the results were CF NFkB block -4, Peg3 prom inh -44, TWEAK-Fn14 inh 90*, HIF-2a inh -21, KKLEB cytotox 7 and TROY NFkB inh 86*.
Screening CCN(CC)S(=O)(=O)c1ccc(C(=O)Nc2ccc(Cc3ccncc3)cc2)cc1 returned CF NFkB block -1, Peg3 prom inh 24, TWEAK-Fn14 inh 58*, HIF-2a inh 31, KKLEB cytotox -2 and TROY NFkB inh 38.
For NS(=O)(=O)c1ccc(NN=C2CCN(Cc3ccccc3)CC2)c([N+](=O)[O-])c1 the results were CF NFkB block -3, Peg3 prom inh 7, TWEAK-Fn14 inh 0, HIF-2a inh 2, KKLEB cytotox 6 and TROY NFkB inh -7.
Screening CCNC(=O)C1(C)CCN(C(=O)c2ccc(F)cc2Cl)C1 (centres undefined) returned CF NFkB block 15, Peg3 prom inh 4, TWEAK-Fn14 inh 89*, HIF-2a inh 8, KKLEB cytotox 0 and TROY NFkB inh 2.
Cc1nc2c(-c3ccc(F)cc3)c(C)nn2c(C)c1CCC(=O)Nc1ccccc1 was read as CF NFkB block 14, Peg3 prom inh 22, TWEAK-Fn14 inh 8, HIF-2a inh 25, KKLEB cytotox -8 and TROY NFkB inh 26.
O=C(CN(c1cccc(Br)c1)S(=O)(=O)c1ccccc1)N/N=C/c1cc([N+](=O)[O-])ccc1O was read as CF NFkB block 8, Peg3 prom inh 31, TWEAK-Fn14 inh -15, HIF-2a inh 11, KKLEB cytotox -8 and TROY NFkB inh 52*.
CC(CCc1ccccc1)NC(=O)c1ccccc1 (centres undefined) was read as CF NFkB block 10, Peg3 prom inh -8, TWEAK-Fn14 inh 0, HIF-2a inh -21, KKLEB cytotox -2 and TROY NFkB inh -4.
COC(=O)c1cc(S(=O)(=O)N(C)c2ccc(C)c(C)c2)c[nH]1 was read as CF NFkB block 10, Peg3 prom inh -4, TWEAK-Fn14 inh 12, HIF-2a inh -3, KKLEB cytotox 4 and TROY NFkB inh 1.
Screening Cc1nc2cc(N3CCN(C)CC3)c(NC(=O)Cc3ccccc3)cc2c(=O)n1Cc1ccccc1 returned CF NFkB block 6, Peg3 prom inh -11, TWEAK-Fn14 inh 87*, HIF-2a inh 37, KKLEB cytotox -5 and TROY NFkB inh 59*.
For Cc1nn(C)c(Cl)c1CN1CCC(CO)(CCOc2ccccc2)CC1 the results were CF NFkB block 0, Peg3 prom inh 7, TWEAK-Fn14 inh 1, HIF-2a inh 5, KKLEB cytotox -1 and TROY NFkB inh -3.
Screening C(=Cc1c[nH]c2ccccc12)c1nccc2ccccc12 returned CF NFkB block -249, Peg3 prom inh -92, TWEAK-Fn14 inh 89*, HIF-2a inh -52, KKLEB cytotox -55* and TROY NFkB inh 65*.
O=C(NCc1ccc2c(c1)OCO2)c1nc(S(=O)(=O)Cc2ccccc2)ncc1Cl was read as CF NFkB block 84*, Peg3 prom inh 106*, TWEAK-Fn14 inh 73*, HIF-2a inh 19, KKLEB cytotox -22 and TROY NFkB inh 60*.
Screening CC(C)(C)OC(=O)C[C@@H]1C/C=C\C[C@H](CC(=O)N[C@@H](CO)Cc2ccccc2)C(=O)N[C@H](C(C)(C)C)COC1=O returned CF NFkB block 4, Peg3 prom inh 4, TWEAK-Fn14 inh 1, HIF-2a inh 24, KKLEB cytotox 1 and TROY NFkB inh -2.
For O=C(NNC(=O)c1ccccc1-n1cccc1)c1ccc(Cl)cc1 the results were CF NFkB block -12, Peg3 prom inh 3, TWEAK-Fn14 inh 83*, HIF-2a inh 10, KKLEB cytotox 9 and TROY NFkB inh -13.
`CCN1CCN(c2ccc(S(=O)(=O)N3CCCCC3)cc2NC(=O)c2ccc([N+](=O)[O-])s2)CC1` gave CF NFkB block 29, Peg3 prom inh 64*, TWEAK-Fn14 inh 6, HIF-2a inh 27, KKLEB cytotox 2 and TROY NFkB inh 10.
